Screening data from PubChem BioAssay.
This is a sample that favours compounds with a hit; in the whole collection about 19% have one here.
HT1080 IDH1KD tx: qHTS for induction of synthetic lethality in tumor cells producing 2HG: qHTS for the HT-1080-IDH1KD cell line; Potency, µM (titrated, usually from 46.1 µM), inactives show at the top dose activity, negative = toxicity, usual class: cytotoxic; AID 686971, 2013; actives 2% (n = 360,000); HT-1080 IDH1 knockdown viability, ATP luminescence, 48 h;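 also: 0% = DMSO wells and -100% = cell-free medium wells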
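Viability of IDH1-knockdown HT-1080 fibrosarcoma cells was assessed by CellTiter-Glo after 48 h at 37 °C with titrated compound; concentration-effect curves were classified by fit quality and response size.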
KB-3-1 cytotox: qHTS assay for MDR1-selective chemotherapeutics: Primary screen using the parental adenocarcinoma cell KB-3-1; KB-3-1 viability, CellTiter-Glo ATP luminescence, 72 h; Potency, µM (top dose mostly 46.1 µM), actives largely listed as cytotoxic; actives 1.4% (n = 400,000); also: nearly all actives have a fitted effect of over 60% in size
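KB-3-1 cells, DMEM (no phenol red) + 10% FBS; compound by pin transfer, 72 h, 37 °C. Readout: CellTiter-Glo luminescence after 10 min. Data normalized, curve-fitted.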
DT40 TDP1 CPT: qHTS for Inhibitors of human tyrosyl-DNA phosphodiesterase 1 (TDP1): qHTS in cells in presence of CPT | chicken DT40 Tdp1-/-;hTDP1 cells + 20 nM CPT, ATP luminescence, 48 h | Potency, µM (titrated, usually from 46.2 µM), without a hit: at the highest dose activity change, negative = growth inhibition, most hits filed as inhibitors | AID 686979, 2013 | actives 12% (n = 420,000); also: nearly all actives have a fitted effect of over 55% in size
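Chicken DT40 Tdp1-/- cells complemented with human TDP1, 400 cells/well, exposed to compounds plus 20 nM camptothecin for at least 48 h at 37 C; viability read as ATP content by CellTiter-Glo luminescence.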
KB-V1 cytotox: qHTS assay for MDR1-selective chemotherapeutics: Primary screen using the drug-selected MDR subline cells KB-V1 | actives 3.4% (n = 400,000) | KB-V1 MDR cells viability, CellTiter-Glo, 72 h | Potency, µM (series often up to 46.1 µM), hits mostly cytotoxic; also: nearly all actives have a fitted effect of over 60% in size
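qHTS viability screen in drug-selected KB-V1 MDR cells: 72 h compound treatment at 37 degrees C, ATP luminescence end point.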
HT1080NT lethal: qHTS for induction of synthetic lethality in tumor cells producing 2HG: qHTS for the HT-1080-NT fibrosarcoma cell line; HT-1080-NT fibrosarcoma viability, CellTiter-Glo ATP luminescence, 48 h; Potency, µM (highest dose often 46.1 µM), without a hit: at the top dose activity, negative = less viability, most hits filed as cytotoxic; actives 1.6% (n = 360,000); AID 686970, 2013;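 also: NT is the 2HG producing partner of a matched IDH1 knockdown line; 0% = DMSO-treated cells and -100% = media-only wells without cells; nearly all actives have a fitted effect of over 55% in size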
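Compounds were tested in concentration-response format on HT-1080-NT cells for 48 hours at 37 degrees C. Cell viability came from CellTiter-Glo luminescence; curves were classified by r2, response magnitude and activity.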
TDP1 cell noCPT: qHTS for Inhibitors of human tyrosyl-DNA phosphodiesterase 1 (TDP1): qHTS in cells in absence of CPT. DT40 Tdp1-/- hTDP1 cells, no CPT, ATP luminescence, 48 h. Potency, µM (doses to about 46.2 µM), for the others: at the highest dose activity change, negative = growth inhibition, hits mostly inhibitors. actives 15% (n = 420,000); also: nearly all actives have a fitted effect of over 55% in size
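Readout: luminescence from CellTiter-Glo after 30 min in the dark at RT. Cells: DT40 Tdp1-/- with stable hTDP1, 400/well. Exposure: compounds alone, ≥48 hr, 37 °C.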
Numbers without * were called inactive; i = inactive; u = inconclusive; x = no result given; ! = not active in a repeat; [ ] = dose if it differs, or a comment. Calls follow the shape of the dose curve; as a rule, active = well fitted curve in the direction sought with a large enough effect; inconclusive = small, poorly fitted or top-dose-only effect, or another doubt; inactive = no such curve, though single readings can be large; an effect the other way counts as inactive or inconclusive. Unless noted, % is scaled to controls: 0 for no effect and ±100 for the full control effect; potency is read from the fitted curve at half-maximal effect.

SMILES	HT1080 IDH1KD tx	KB-3-1 cytotox	DT40 TDP1 CPT	KB-V1 cytotox	HT1080NT lethal	TDP1 cell noCPT
COCCOC(=O)c1[nH]c2c(c1C)C(=O)CC(c1ccc(F)cc1)C2 (stereo not drawn)	23µM*	7.3µM*	3.3µM*	u	u	5.8µM*
CCN(CC)C(=O)C1=C(C)N(Cc2ccc(C(C)(C)C)cc2)C(=O)C(CC(=O)NCc2ccco2)C1 (stereo not drawn)	1%	i	u	u	-12%	23µM*
CC1CCCN(C(=O)c2ccc3c(=O)n(C4CCCC4)c(=S)[nH]c3c2)C1 (stereo not drawn)	1%	i	21µM*	i	-2%	u
Cc1ccc(S(=O)(=O)Oc2ccccc2/C=N/NC(=O)c2nn(C)cc2[N+](=O)[O-])cc1	4%	i	u	i	2%	16µM*
Cc1occc1C(=O)N/N=C/C1=C(N2CCOCC2)C(=C\c2ccc(Cl)cc2)/CC1	11%	i	u	i	0%	0.92µM*
Cc1ccc(C)c(NC(=O)C2CCCN(S(=O)(=O)c3cccc4nsnc34)C2)c1 (stereo not drawn)	x	i	-31%	i	x	26µM*
CC(C)(C)NC(=O)C(c1ccnc2ccccc12)n1c(=O)c(-c2ccccc2)nc2ccccc21 (stereo not drawn)	11%	i	-27%	i	11%	-24%
COc1ccc(OC)c(NC(=O)c2cccc3c2C(=O)N(C2CCCCC2)C3)c1	-3%	i	u	i	3%	16µM*!
CNC(=O)Nc1cccc(-c2ccnc(C)n2)c1	2%	i	7%	i	2%	-8%
CCC(CC)c1nn2c(=O)cc(COc3ccc(NC(=O)c4cccc(Cl)c4)cc3)nc2s1	x	i	-1%	i	x	-15%
Cc1ccc(NC(=O)CSc2nccn2Cc2ccc3c(c2)OCO3)c(C)c1	x	x	-14%	x	x	-1%
COC(=O)c1cc(CNC(=O)c2ccc(N(C)C)cc2)cc(NC(=O)c2ccccc2Cl)c1	x	x	0%	x	x	-28%
CSCCC(NC(=O)c1ccco1)C(=O)OCC(=O)N1c2ccccc2NC(=O)C1(C)C (stereo not drawn)	-1%	i	-5%	u	1%	24%
c1ccc2sc(-n3cc(C4CCCCC4)nn3)nc2c1	-16%	u	u	u	18%	u
C=CCc1cc(OC)ccc1OCCOCCN1CCc2ccccc2C1	u	i	u	u	u	u
COc1cc(/C=N\NS(=O)(=O)c2ccccc2)cc(OC)c1OC	3%	i	-4%	i	-1%	-16%
OCCN1CCN(c2ncnc3scc(-c4ccc(F)cc4)c23)CC1	-17%	i	-7%	i	-11%	4%
COc1ccc2c(c1)C=C(CN1CCC(CO)(CCc3ccccc3)CC1)CO2	-18%	i	u	u	-8%	u
CCC(C)NC(=O)Cn1c(=O)ccc2cc(S(=O)(=O)N3CCCC3)ccc21 (stereo not drawn)	x	i	u	i	x	u
O=C(Nc1ccc(-c2nc3c(ccc4ccccc43)o2)cc1)c1ccco1	10µM*	i	u	i	10µM*	18µM*
CN1CCc2nc(SCC(=O)Nc3ccc(OC(F)(F)F)cc3)c(C#N)c(-c3cccs3)c2C1	11%	u	15µM*	i	5%	23µM*
N#Cc1ccc(-c2cccs2)nc1SCC(=O)Nc1cccc(C(F)(F)F)c1	x	i	u	i	x	21µM*
COC(=O)c1sccc1S(=O)(=O)N1CCN(c2ccc(C)cc2C)CC1	x	i	u	i	x	23µM*
CNS(=O)(=O)c1ccc(NC(=O)c2cc(-c3ccncc3)nc3ccc(Cl)cc23)cc1	-1%	i	-20%	i	-5%	-12%
CC(=O)Nc1ccc(N(C(=O)CNC(=O)c2cccs2)C(C(=O)NC(C)(C)C)c2ccccc2)cc1 (stereo not drawn)	4%	i	3%	i	2%	-9%
SMILES	HT1080 IDH1KD tx	KB-3-1 cytotox	DT40 TDP1 CPT	KB-V1 cytotox	HT1080NT lethal	TDP1 cell noCPT
CC(OC(=O)C1=COCCO1)C(=O)Nc1ccc(Oc2ccccc2)cc1 (stereo not drawn)	-23%	i	13µM*	i	-6%	u
O=C(CSc1nc2c(sc3ccccc32)c(=O)n1CCCN1CCCC1)NCc1ccccc1	u	i	-62%	u	u	u
COCCn1c(=S)[nH]c2cc(C(=O)N3CCN(Cc4ccc5c(c4)OCO5)CC3)ccc2c1=O	-10%	4.1µM*	u	2.6µM*	u	18µM*
CN(c1ccccc1)S(=O)(=O)c1ccc(NC(=O)c2ccc(F)cc2)cc1	-19%	i	-12%	i	-10%	u
O=c1c(N2CCOCC2)c(N2CCOCC2)c1=O	-3%	i	-6%	i	5%	-4%
CC1(C(=O)NS(=O)(=O)Cc2ccccc2)CCN1C(=O)C1(c2ccc(Cl)cc2)CC1 (stereo not drawn)	3%	i	2%	i	4%	-3%
CC(C)(C)c1cc(O)c(C(C)(C)C)cc1O	x	x	11µM*!	x	x	12µM*!
N#CC1(c2ccccc2)CCC(NCCc2ccccc2)CC1 (stereo not drawn)	0%	i	u	i	-3%	18µM*
CCOC(=O)c1c(C)oc2ccc(OCc3cc(C(=O)OC)oc3C)cc12	u	i	18µM*	i	-27%	13µM*
COc1ccc(-c2noc(N3CCC(C(=O)Nc4cc(OC)ccc4OC)CC3)n2)cc1	-4%	i	21µM*	i	-23%	21µM*
